Results reported in PubChem BioAssay (NCATS).
“And” between values parts separate entries of the source, which are not always exact repeats. Identical values can stand only once. Records with an inconclusive call do not appear. Entries that show only a call come without a potency. The source made the active and inactive calls. Unless noted, the call rests on the fitted dose curve; in most records, active means well fitted curve in the direction sought with a large enough effect; inconclusive means small, poorly fitted or top-dose-only effect, or another doubt; inactive means no such curve, though single readings can be large; an effect the other way counts as inactive or inconclusive.

How the values were obtained:
[1] = Cell Viability - H-4-II-E (AID 543);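 further: cells exposed to compound for 40 hours; nearly all actives have a fitted effect of over 35% in size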
Method in brief: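 AC50 from Hill-modelled qHTS concentration-response curves. H-4-II-E rat hepatoma cells in complete medium, 40 hr exposure at 37 °C, viability by CellTiter-Glo ATP luminescence.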

[2] = MultiTox-Fluor Cytotoxicity Assay - LYMP1-001 - Live Cells (AID 947)
[3] = Cell Viability - LYMP1-003 - Assay at 40 hr (AID 964); further: series mostly up to about 92 µM; nearly all actives have a fitted effect of over 60% in size
Method in brief: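 Acute toxicity is scored as a concentration-dependent loss of intracellular ATP in LYMP1-003 cells (2500/well, complete medium) after 40 hr at 37 C, measured by CellTiter-Glo luminescence; AC50 values derive from standard Hill modelling.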

[4] = Cell Viability - LYMP2-004 (AID 966); further: nearly all actives have a fitted effect of over 65% in size
Method in brief: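 Viable-cell number estimated from ATP luminescence (CellTiter-Glo) in 2500 human lymphoblastoid cells/well after 24 hr at 37 C with compound. AC50 fitted to the standard Hill equation.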

[5] = Cell Viability - LYMP2-005 (AID 967); further: series mostly up to about 92 µM
Method in brief: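 qHTS viability screen in LYMP2-005 cells: 24 h at 37 C with compound, ATP luminescence via CellTiter-Glo, AC50 from Hill curves.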

[6] = Cell Viability - LYMP2-009 (AID 968); further: series mostly up to about 92 µM; nearly all actives have a fitted effect of over 55% in size
[7] = Cell Viability - LYMP2-017 (AID 972);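 further: series mostly up to about 92 µM; cells exposed to compound for 24 hours at 37 °C; nearly all actives have a fitted effect of over 55% in size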
Method in brief: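 In this qHTS format, lymphoblastoid cells in complete medium receive test compound for a day at 37 C before ATP content is quantified by luciferase luminescence. Reported AC50 figures come from standard Hill-equation curve fitting.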

[8] = Cell Viability - LYMP2-019 (AID 973); further: nearly all actives have a fitted effect of over 55% in size
Method in brief: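 AC50 values come from Hill-equation modelling of qHTS concentration-response curves, where viability is measured as luciferase-based ATP luminescence in the lymphoblastoid line after 24 hr compound exposure in complete culture medium.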

[9] = Cell Viability - LYMP2-002 (AID 977);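 further: series mostly up to about 92 µM; compound exposure lasted 24 h at 37 °C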
Method in brief: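 Human lymphoblastoid cells, 2500/well, complete medium; 5 h 37 C settle; compound 24 h 37 C; CellTiter-Glo, 30 min RT; luminescence. Decrease in ATP = cytotoxicity; AC50 via Hill equation.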

[10] = Cell Viability - LYMP2-006 (AID 978);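 further: series mostly up to about 92 µM; cells exposed to compound for 24 hours; nearly all actives have a fitted effect of over 60% in size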
Method in brief: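 Concentration-dependent loss of intracellular ATP in a human lymphoblastoid line after 24 hr treatment at 37 C was measured by CellTiter-Glo luminescence, with AC50 values obtained from standard Hill-equation modelling.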

[11] = Cell Viability - LYMP2-020 (AID 986); further: series mostly up to about 92 µM; nearly all actives have a fitted effect of over 55% in size
Method in brief: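 Cells at 2500 per well receive a 24 hr compound exposure at 37 C. Viability is measured as ATP-dependent luciferase luminescence, with AC50 modeled from qHTS concentration-response curves.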

[12] = Cell Viability - LYMP2-022 (AID 987); further: nearly all actives have a fitted effect of over 55% in size
Method in brief: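 In this qHTS cytotoxicity screen, compound titrations were incubated 24 hr at 37 C with human lymphoblastoid cells in complete medium. Luciferase-based ATP luminescence provided the viability signal.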

[13] = Cell Viability - LYMP2-024 (AID 988); further: nearly all actives have a fitted effect of over 60% in size
Method in brief: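 Cells at 2500 per well received compound for 24 hr after a 5 hr settling period. Viability was scored by CellTiter-Glo luminescence, with AC50 from Hill fits.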

[14] = qHTS assay for small molecule antagonists of retinoid X receptor alpha signaling (AID 588546; active means well fitted inhibition curve with a large enough effect in the signal ratio, with a control signal flat, not every such curve was filed as active; the % refers to the signal ratio;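 further: cells stimulated with 9-cis-retinoic acid as agonist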); settings: HEK293T RXRa-UAS-bla, beta-lactamase ratio, antagonist mode; measured here: W530 green channel, cytotoxicity proxy
Method in brief: (§1)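 Beta-lactamase reporter inhibition, read as CCF4 fluorescence ratio (ex 405, em 460/530 nm) after 2 h at RT. HEK293T UAS-bla cells, 2500/well, were stimulated with 9-cis-RA at 500 or 100 nM final alongside test compound for 18 h at 37 C.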

[15] = biological target: Retinoic acid receptor RXR-alpha (Homo sapiens) (UniProt P19793); experiment: as above; settings: HEK293T RXRa-UAS-bla, beta-lactamase ratio, antagonist mode
Chain of Retinoic acid receptor RXR-alpha (Homo sapiens) (P19793 whole entry, looked up): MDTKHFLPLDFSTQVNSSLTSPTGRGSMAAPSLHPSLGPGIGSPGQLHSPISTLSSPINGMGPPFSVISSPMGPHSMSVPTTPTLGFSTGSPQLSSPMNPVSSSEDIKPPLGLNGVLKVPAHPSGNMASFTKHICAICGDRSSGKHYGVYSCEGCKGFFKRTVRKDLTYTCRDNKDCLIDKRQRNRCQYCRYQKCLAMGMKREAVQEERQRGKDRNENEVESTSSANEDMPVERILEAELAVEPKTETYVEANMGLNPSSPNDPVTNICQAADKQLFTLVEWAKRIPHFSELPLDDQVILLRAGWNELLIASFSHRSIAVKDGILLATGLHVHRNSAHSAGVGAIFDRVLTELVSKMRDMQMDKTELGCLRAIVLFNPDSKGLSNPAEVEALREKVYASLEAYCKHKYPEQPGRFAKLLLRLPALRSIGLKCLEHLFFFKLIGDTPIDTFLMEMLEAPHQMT
Method in brief: as §1

[16] = biological target: Thyroid hormone receptor beta (Homo sapiens) (UniProt P10828); experiment: qHTS assay for small molecule antagonists of thyroid hormone receptor beta signaling (AID 588547; active means well fitted inhibition curve with a large enough effect in the signal ratio, with a control signal flat, not every such curve was filed as active; the % refers to the signal ratio;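 further: cells stimulated with 0.4 nM T3 agonist during compound exposure; series mostly up to about 77 µM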); settings: TR-UAS-bla HEK293, beta-lactamase ratio, antagonist mode, 18 h
Chain of Thyroid hormone receptor beta (Homo sapiens) (P10828 whole entry, looked up): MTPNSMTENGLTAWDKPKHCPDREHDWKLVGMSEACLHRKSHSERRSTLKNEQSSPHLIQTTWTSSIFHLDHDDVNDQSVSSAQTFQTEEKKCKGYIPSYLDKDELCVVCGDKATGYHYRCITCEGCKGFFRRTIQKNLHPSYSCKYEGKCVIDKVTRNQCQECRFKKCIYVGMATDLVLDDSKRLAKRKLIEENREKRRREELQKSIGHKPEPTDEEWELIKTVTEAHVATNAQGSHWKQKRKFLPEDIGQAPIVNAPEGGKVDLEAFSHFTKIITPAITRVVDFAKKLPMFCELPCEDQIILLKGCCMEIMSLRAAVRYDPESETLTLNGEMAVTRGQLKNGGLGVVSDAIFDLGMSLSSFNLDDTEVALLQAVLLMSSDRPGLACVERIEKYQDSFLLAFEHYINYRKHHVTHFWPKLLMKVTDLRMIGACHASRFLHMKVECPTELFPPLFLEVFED
Method in brief: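 TR-UAS-bla GripTite HEK293 cells in 2% charcoal/dextran FBS medium; compounds 0.59 nM to 92 uM with T3 at 0.4nM final, 18 h at 37 C. Beta-lactamase read by CCF4 fluorescence (460/530 nm); Hill fits gave IC50 and efficacy.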

[17] = qHTS assay for small molecule disruptors of the mitochondrial membrane potential - 5 hr assay (AID 651755; calls by dose curve; further: nearly all actives have a fitted effect of over 40% in size; further: potency means the concentration at half of the fitted maximal effect)
Method in brief: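 Read-out: ratiometric Mito-MPS fluorescence, green monomer (ex 490/em 535) vs red mitochondrial aggregate (ex 540/em 590). HepG2 cells treated 5 hr at 37C before 30 min dye loading.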

[18] = qHTS assay for environmental chemicals that activate the Aryl hydrocarbon Receptor (AhR) signaling pathway (AID 651777); settings: 1A2-DRE human hepatoma cells, luciferase, 24 h; activation: stronger effect = higher value; further: nearly all actives have a fitted effect of over 15% in size
Method in brief: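 Reporter gene assay: hepatoma cells with DRE/CYP1A2-luciferase, 24 hr compound incubation at 37 C, 5% CO2, luminescence after One-Glo (30 min, RT).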

[19] = biological target: Nuclear receptor subfamily 1 group I member 2 (Rattus norvegicus) (UniProt Q9R1A7); experiment: qHTS assay for small molecule activators of the rat pregnane X receptor (rPXR) signaling pathway (AID 651751; call rule not given here); settings: rPXR reporter cells, luciferase (One-Glo), 24 h
Chain of Nuclear receptor subfamily 1 group I member 2 (Rattus norvegicus) (Q9R1A7 whole entry, looked up): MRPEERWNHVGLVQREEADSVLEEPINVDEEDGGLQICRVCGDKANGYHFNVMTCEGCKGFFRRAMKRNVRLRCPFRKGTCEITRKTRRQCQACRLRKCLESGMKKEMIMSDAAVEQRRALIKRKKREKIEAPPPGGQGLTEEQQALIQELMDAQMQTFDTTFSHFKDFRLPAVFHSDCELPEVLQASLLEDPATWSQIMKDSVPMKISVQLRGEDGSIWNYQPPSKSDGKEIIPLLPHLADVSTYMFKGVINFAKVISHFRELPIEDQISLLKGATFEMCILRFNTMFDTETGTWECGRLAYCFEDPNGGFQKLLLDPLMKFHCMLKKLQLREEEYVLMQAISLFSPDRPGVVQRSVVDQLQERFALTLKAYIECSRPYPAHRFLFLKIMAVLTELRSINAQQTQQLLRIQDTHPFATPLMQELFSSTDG

[20] = Cell Viability - LYMP2-001 (AID 921); further: series mostly up to about 92 µM; nearly all actives have a fitted effect of over 70% in size
Method in brief: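 qHTS, 1536-well; lymphoblastoid cells, 24 hr compound, 37 C; ATP by CellTiter-Glo, 30 min RT; luminescence; Hill-fit AC50.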

Row | Structure (SMILES) | Potency [1] | Potency [2] | Potency [3] | Potency [4] | Potency [5] | Potency [6] | Potency [7] | Potency [8] | Potency [9] | Potency [10] | Potency [11] | Potency [12] | Potency [13] | max response [14] | max response [15] | activity change % (negative = inhibition) [16] | Potency [17] | activation [18] | max response [19] | Potency [20]
1 | O=[N+]([O-])c1ccccc1Nc1ccccc1 | inactive | inactive | inactive | inactive | inactive | inactive | inactive | inactive | inactive | inactive | inactive | inactive | inactive | -9.17% | 0.845% (inactive) | 8.34% (inactive) | inactive | 1.93% (inactive) | -3.61% (inactive) | –
2 | Oc1c(Cl)cc(Cl)c(Cl)c1Cl | inactive | inactive | inactive | inactive | inactive | inactive | inactive | inactive | inactive | inactive | inactive | inactive | inactive | -1.63% and -16.2% | 4.04% (inactive) and 5.02% (inactive) | -15.9% (inactive) and 13.1% (inactive) | 37.6 µM (active) | -0.427% (inactive) | -11.7% (inactive) and -1.19% (inactive) | inactive
3 | COc1ccc([N+](=O)[O-])cc1N | inactive | inactive | inactive | – | – | inactive | inactive | inactive | inactive | inactive | inactive | inactive | inactive | 0.433% and 4.58% | 4.59% (inactive) and -0.147% (inactive) | -27.9% (inactive) | inactive | 1.04% (inactive) and 4.76% (inactive) | – | inactive
4 | COc1ccc(C)cc1N | inactive | inactive | inactive | inactive | inactive | inactive | inactive | inactive | inactive | inactive | inactive | inactive | inactive | -0.963% | 10.5% (inactive) | -19.2% (inactive) | inactive | 3.33% (inactive) | 8.96% (inactive) | inactive
5 | OCC(CBr)(CBr)CBr | inactive | inactive | inactive | inactive | inactive | inactive | inactive | inactive | inactive | inactive | inactive | inactive | inactive | -12.3% | 0.481% (inactive) | -0.909% (inactive) | inactive | 7.86% (inactive) | 6.71% (inactive) | inactive
6 | Oc1ccc2c(c1)OCO2 | inactive | inactive | inactive | inactive | inactive | inactive | inactive | inactive | inactive | inactive | inactive | inactive | inactive | 5.56% | 10.9% (inactive) | 5.85% (inactive) | inactive | -0.0594% (inactive) | -0.719% (inactive) | inactive
7 | c1c[nH]cn1 | inactive | – | inactive | inactive | inactive | inactive | inactive | inactive | inactive | inactive | inactive | inactive | inactive | -8.47% | -1.89% (inactive) | -11.5% (inactive) | inactive | -1.48% (inactive) | -3.01% (inactive) | inactive
8 | Cc1ccc2ccc3cccc4ccc1c2c34 | inactive | inactive | inactive | inactive | inactive | inactive | inactive | inactive | inactive | inactive | inactive | inactive | inactive | -6.82% | -1.11% (inactive) | 1.52% (inactive) | – | 5.12% (inactive) | 10% (inactive) | inactive
9 | c1ccc(SCCSc2ccccc2)cc1 | inactive | inactive | inactive | inactive | inactive | inactive | inactive | inactive | inactive | inactive | inactive | inactive | inactive | 0.714% | -1.47% (inactive) | 8.32% (inactive) | inactive | 14.7% (inactive) | – | inactive
10 | O=[N+]([O-])c1cccc(I)c1 | inactive | inactive | inactive | inactive | inactive | inactive | inactive | inactive | inactive | inactive | inactive | inactive | inactive | -5.01% | -4.26% (inactive) | -8.55% (inactive) | inactive | 0.159% (inactive) | -1.98% (inactive) | inactive
11 | c1ccc(COCc2ccccc2)cc1 | inactive | inactive | inactive | inactive | inactive | inactive | inactive | inactive | inactive | inactive | inactive | inactive | inactive | -0.558% | -1.13% (inactive) | -18.1% (inactive) | inactive | -0.601% (inactive) | 4.39% (inactive) | inactive
12 | c1ccc2ncccc2c1 | inactive | inactive | inactive | inactive | inactive | inactive | inactive | inactive | inactive | inactive | inactive | inactive | inactive | -0.528% | 0.834% (inactive) | 3.38% (inactive) | inactive | -0.0283% (inactive) | 5.68% (inactive) | inactive
